Drawing on article PMC9911399, “Two distinct binding modes provide the RNA-binding protein RbFox with extraordinary sequence specificity”, this text covers binding signal for 32 molecules.

Positions count from the first letter of the chain named. In all, about 16,000 sequences were measured (“ka relative to ugcaugu”: median about 0.0091, highest 2% from about 0.032 on). This excerpt belongs to a sample that is enriched for the highest values.

First the molecules themselves.
T1: RBFOX1 RRM (Homo sapiens, UniProt Q9NWB1 109-208)
T1 sequence: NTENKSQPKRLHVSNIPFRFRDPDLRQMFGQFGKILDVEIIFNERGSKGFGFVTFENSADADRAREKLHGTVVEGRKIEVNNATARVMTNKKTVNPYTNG

B1: AAGCGUG (DNA:RNA)
RNA: GGGAGACCGGAAUUCAGAUUGUCCAAGCGUGUUAAAUCCCGUCGUAGCCACCA
DNA 1: CAATCTGAATTCCGGTCTCCC
DNA 2: TGGTGGCTACGACGGGATT
B2: UUGAUCA (DNA:RNA)
RNA: B1 RNA with A25U, A26U, C28A, G29U, U30C, G31A
DNA 1: CAATCTGAATTCCGGTCTCCC
DNA 2: TGGTGGCTACGACGGGATT
B3: GGGCUGG (DNA:RNA)
RNA: B1 RNA with A25G, A26G, G29U, U30G
DNA 1: CAATCTGAATTCCGGTCTCCC
DNA 2: TGGTGGCTACGACGGGATT
B4: AACCGCC (DNA:RNA)
RNA: B1 RNA with G27C, U30C, G31C
DNA 1: CAATCTGAATTCCGGTCTCCC
DNA 2: TGGTGGCTACGACGGGATT
B5: UCGCAUG (DNA:RNA)
RNA: B1 RNA with A25U, A26C, G29A
DNA 1: CAATCTGAATTCCGGTCTCCC
DNA 2: TGGTGGCTACGACGGGATT
B6: UCGCAUC (DNA:RNA)
RNA: B1 RNA with A25U, A26C, G29A, G31C
DNA 1: CAATCTGAATTCCGGTCTCCC
DNA 2: TGGTGGCTACGACGGGATT
B7: UCGCAUA (DNA:RNA)
RNA: B1 RNA with A25U, A26C, G29A, G31A
DNA 1: CAATCTGAATTCCGGTCTCCC
DNA 2: TGGTGGCTACGACGGGATT
B8: GUAAGUA (DNA:RNA)
RNA: B1 RNA with A25G, A26U, G27A, C28A, G31A
DNA 1: CAATCTGAATTCCGGTCTCCC
DNA 2: TGGTGGCTACGACGGGATT
B9: UCACAAA (DNA:RNA)
RNA: B1 RNA with A25U, A26C, G27A, G29A, U30A, G31A
DNA 1: CAATCTGAATTCCGGTCTCCC
DNA 2: TGGTGGCTACGACGGGATT
B10: GAGCAAA (DNA:RNA)
RNA: B1 RNA with A25G, G29A, U30A, G31A
DNA 1: CAATCTGAATTCCGGTCTCCC
DNA 2: TGGTGGCTACGACGGGATT
B11: CUUUGUC (DNA:RNA)
RNA: B1 RNA with A25C, A26U, G27U, C28U, G31C
DNA 1: CAATCTGAATTCCGGTCTCCC
DNA 2: TGGTGGCTACGACGGGATT
B12: AUCCCAA (DNA:RNA)
RNA: B1 RNA with A26U, G27C, G29C, U30A, G31A
DNA 1: CAATCTGAATTCCGGTCTCCC
DNA 2: TGGTGGCTACGACGGGATT
B13: GGAUCCG (DNA:RNA)
RNA: B1 RNA with A25G, A26G, G27A, C28U, G29C, U30C
DNA 1: CAATCTGAATTCCGGTCTCCC
DNA 2: TGGTGGCTACGACGGGATT
B14: GGAAUCG (DNA:RNA)
RNA: B1 RNA with A25G, A26G, G27A, C28A, G29U, U30C
DNA 1: CAATCTGAATTCCGGTCTCCC
DNA 2: TGGTGGCTACGACGGGATT
B15: GGGAUCA (DNA:RNA)
RNA: B1 RNA with A25G, A26G, C28A, G29U, U30C, G31A
DNA 1: CAATCTGAATTCCGGTCTCCC
DNA 2: TGGTGGCTACGACGGGATT
B16: CGGAUCA (DNA:RNA)
RNA: B1 RNA with A25C, A26G, C28A, G29U, U30C, G31A
DNA 1: CAATCTGAATTCCGGTCTCCC
DNA 2: TGGTGGCTACGACGGGATT
B17: GGAUCGU (DNA:RNA)
RNA: GGGAGACCGGAAUUCAGAUUGUCCGGAUCGUUUAAAUCCCGUCGUAGCCACCA
DNA 1: CAATCTGAATTCCGGTCTCCC
DNA 2: TGGTGGCTACGACGGGATT
B18: CGGAUCG (DNA:RNA)
RNA: B1 RNA with A25C, A26G, C28A, G29U, U30C
DNA 1: CAATCTGAATTCCGGTCTCCC
DNA 2: TGGTGGCTACGACGGGATT
B19: GGGAUCC (DNA:RNA)
RNA: B17 RNA with A27G, U28A, C29U, G30C, U31C
DNA 1: CAATCTGAATTCCGGTCTCCC
DNA 2: TGGTGGCTACGACGGGATT
B20: GGAUUCA (DNA:RNA)
RNA: B17 RNA with C29U, G30C, U31A
DNA 1: CAATCTGAATTCCGGTCTCCC
DNA 2: TGGTGGCTACGACGGGATT
B21: GGGAUCG (DNA:RNA)
RNA: B1 RNA with A25G, A26G, C28A, G29U, U30C
DNA 1: CAATCTGAATTCCGGTCTCCC
DNA 2: TGGTGGCTACGACGGGATT
B22: UAUUAAG (DNA:RNA)
RNA: B1 RNA with A25U, G27U, C28U, G29A, U30A
DNA 1: CAATCTGAATTCCGGTCTCCC
DNA 2: TGGTGGCTACGACGGGATT
B23: UCGCAGA (DNA:RNA)
RNA: B1 RNA with A25U, A26C, G29A, U30G, G31A
DNA 1: CAATCTGAATTCCGGTCTCCC
DNA 2: TGGTGGCTACGACGGGATT
B24: AUACCGG (DNA:RNA)
RNA: B1 RNA with A26U, G27A, G29C, U30G
DNA 1: CAATCTGAATTCCGGTCTCCC
DNA 2: TGGTGGCTACGACGGGATT
B25: ACGUGUU (DNA:RNA)
RNA: B1 RNA with A26C, C28U, G31U
DNA 1: CAATCTGAATTCCGGTCTCCC
DNA 2: TGGTGGCTACGACGGGATT
B26: GCAGUUG (DNA:RNA)
RNA: B1 RNA with A25G, A26C, G27A, C28G, G29U
DNA 1: CAATCTGAATTCCGGTCTCCC
DNA 2: TGGTGGCTACGACGGGATT
B27: UGCUCGU (DNA:RNA)
RNA: B17 RNA with G25U, A27C
DNA 1: CAATCTGAATTCCGGTCTCCC
DNA 2: TGGTGGCTACGACGGGATT
B28: CUGCCCG (DNA:RNA)
RNA: B1 RNA with A25C, A26U, G29C, U30C
DNA 1: CAATCTGAATTCCGGTCTCCC
DNA 2: TGGTGGCTACGACGGGATT
B29: UCGUCGU (DNA:RNA)
RNA: B17 RNA with G25U, G26C, A27G
DNA 1: CAATCTGAATTCCGGTCTCCC
DNA 2: TGGTGGCTACGACGGGATT
B30: CUGUCCG (DNA:RNA)
RNA: B1 RNA with A25C, A26U, C28U, G29C, U30C
DNA 1: CAATCTGAATTCCGGTCTCCC
DNA 2: TGGTGGCTACGACGGGATT
B31: UGCCCGU (DNA:RNA)
RNA: B17 RNA with G25U, A27C, U28C
DNA 1: CAATCTGAATTCCGGTCTCCC
DNA 2: TGGTGGCTACGACGGGATT
B32: CUGCUCG (DNA:RNA)
RNA: B1 RNA with A25C, A26U, G29U, U30C
DNA 1: CAATCTGAATTCCGGTCTCCC
DNA 2: TGGTGGCTACGACGGGATT

In this experiment the target is T1, RBFOX1 RRM. The experiment can be described thus: EMSA; HiTS-Eq, 1 nM pool, 10 min; buffer printed only for the single-RNA assays: 10 mM Tris pH 7.5, 150 mM NaCl, 3.4 mM EDTA, 0.001% NP-40, 30 C. To be noted: tags: His6 N-terminal (pET28a); label: 5' 32P. In a few lines: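 These values rest on relative association constants, computed from read-count changes of each RNA species versus the control reaction and normalised to the cognate motif. Reads came from free RNA recovered by 8% native PAGE after purified RbFox RRM (wild type or mutant) at increasing concentrations was equilibrated for 10 min in 50 µL with 1 nM of a 5′-radiolabelled pool with 7 randomized nucleotides and DNA-annealed flanks.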
For orientation: A gel shift assay detects complexes by their altered migration in electrophoresis.
For the molecule B1, the binding signal was 0.0169 KA relative to UGCAUGU.

Take B2: the binding signal was 0.0152 KA relative to UGCAUGU.

In the case of B3, the binding signal was 0.0301 KA relative to UGCAUGU.

For B4, the binding signal was 0.00718 KA relative to UGCAUGU.

For the molecule B5, the binding signal was 0.809 KA relative to UGCAUGU.

Turning to B6, the binding signal is 0.0121 KA relative to UGCAUGU.

As to B7, the binding signal was 0.00838 KA relative to UGCAUGU.

As to B8, the binding signal was 0.00628 KA relative to UGCAUGU.

B9: the binding signal is 0.00202 KA relative to UGCAUGU.

Consider B10, for which the binding signal is 0.00616 KA relative to UGCAUGU.

With B11, the binding signal was 0.0202 KA relative to UGCAUGU.

Take B12: the binding signal was 0.00187 KA relative to UGCAUGU.

With B13, the binding signal was 0.00934 KA relative to UGCAUGU.

For B14, the binding signal is 0.0216 KA relative to UGCAUGU.

Consider B15, for which the binding signal is 0.0351 KA relative to UGCAUGU.

With B16, the binding signal is 0.0199 KA relative to UGCAUGU.

In the case of B17, the binding signal was 0.0112 KA relative to UGCAUGU.

For B18, the binding signal is 0.0358 KA relative to UGCAUGU.

As to B19, the binding signal is 0.0157 KA relative to UGCAUGU.

Consider B20, for which the binding signal was 0.0122 KA relative to UGCAUGU.

Consider B21, for which the binding signal is 0.0449 KA relative to UGCAUGU.

In the case of B22, the binding signal was 0.0136 KA relative to UGCAUGU.

Take B23: the binding signal was 0.013 KA relative to UGCAUGU.

Take B24: the binding signal is 0.00158 KA relative to UGCAUGU.

Regarding B25, the binding signal was 0.0131 KA relative to UGCAUGU.

B26: the binding signal was 0.0127 KA relative to UGCAUGU.

Consider B27, for which the binding signal is 0.0359 KA relative to UGCAUGU.

With B28, the binding signal was 0.0183 KA relative to UGCAUGU.

Consider B29, for which the binding signal was 0.0184 KA relative to UGCAUGU.

For the molecule B30, the binding signal is 0.0164 KA relative to UGCAUGU.

In the case of B31, the binding signal was 0.0214 KA relative to UGCAUGU.

Take B32: the binding signal was 0.0406 KA relative to UGCAUGU.
